# Results published in PubChem BioAssay.
# Active and inactive are the calls of the source.
# Assays:
# [1] = system: Plasmodium falciparum Sir2 (PF13_0152, Sir2A); assay: Plasmodium falciparum Sir2A binding compounds – biochemical, small-molecule microarray, 635 nm fluorescence, primary screen (AID 1098); conditions: fluorescence 635 nm, higher = more signal;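 note: score merges spot fluorescence intensity with its signal-to-noise ratio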
# [2] = probe aDKK1 binding to arrayed compounds – biochemical, biotinylated probe, 635/667 nm fluorescence, primary screen (AID 1099); conditions: small-molecule microarray, higher = more signal;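 note: score merges 667nm spot fluorescence with signal to noise across triplicate slides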
# [3] = probe aCHRDL2 binding to arrayed compounds – biochemical, biotinylated probe, 635/667 nm fluorescence, primary screen (AID 1100); conditions: small-molecule microarray, higher = more signal
# [4] = change in splice reporter luminescence, either direction, cell-based, HEK293, spliceosome inhibition project, primary screen (AID 1101); conditions: HEK293 splicing luciferase reporter, 24 h, higher = more signal, called active from +8 up or from −8 down;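 note: HEK293 cells carrying a splicing-competent luciferase reporter gene; test concentration not given here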
# [5] = biological target: Fibroblast growth factor 10 (Homo sapiens) (UniProt O15520); assay: compounds binding fibroblast growth factor 10 – biochemical, small-molecule microarray, 635 nm fluorescence, primary screen (AID 1102); conditions: FGF10 binding, fluorescence 635 nm, higher = more signal
# [6] = system: glycogen synthase kinase-3 (GSK3A per assay name; protocol says GSK3B); assay: compounds binding glycogen synthase kinase-3 – biochemical, small-molecule microarray, 635 nm fluorescence, GSK3A, primary screen (AID 1103); conditions: fluorescence 635 nm, higher = more signal; note: the record names both GSK3A and GSK3B
# [7] = biological target: Epidermal growth factor receptor (Homo sapiens) (UniProt P00533); assay: compounds binding epidermal growth factor receptor – biochemical, small-molecule microarray, 635 nm fluorescence, primary screen (AID 1104); conditions: EGFR binding, higher = more signal;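 note: score merges 667 nm emission intensity with spot signal to noise over triplicate slides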
# [8] = biological target: Follistatin-related protein 3 (Homo sapiens) (UniProt O95633); assay: compounds binding follistatin-related protein 3 – biochemical, small-molecule microarray, 635 nm fluorescence, primary screen (AID 1105); conditions: FSTL3 binding, higher = more signal;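 note: score merges emission near 667 nm and signal to noise per printed spot across three slides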
# [9] = biological target: Dickkopf-related protein 1 (Homo sapiens) (UniProt O94907); assay: small molecules binding DKK1 protein – biochemical, small-molecule microarray, 635 nm fluorescence scan, primary screen (AID 1106); conditions: higher = more signal;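 note: score merges emission near 667 nm with signal to noise over three replicate slides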
# [10] = system: Inhibin beta A chain (activin A); assay: small molecules binding activin A – biochemical, small-molecule microarray, 635 nm fluorescence scan, primary screen (AID 1107); conditions: INHBA, higher = more signal;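 note: mouse activin A protein probed at 4.33 µg/mL on printed slides; score merges bound-protein fluorescence near 667 nm with spot signal-to-noise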
# [11] = system: Human papillomavirus type 1a protein E7 (residues 44-93); assay: small molecules binding HPV E7 44-93 – biochemical, small-molecule microarray, residues 44-93, 635 nm fluorescence, primary screen (AID 1108); conditions: fluorescence 635 nm, higher = more signal;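 note: E7 fragment applied at 1 µg/mL in TBST for 1 h at 4 C; score combines spot fluorescence with its signal to noise ratio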
# [12] = hepatitis C replication reporter changes, two-sided – Huh7 cells, luciferase reporter, HCV replication inhibitor project, primary screen (AID 1109); conditions: Huh7 HCV replicon luciferase reporter, 48 h; higher = more signal;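 note: huh7 hepatoma cells harbouring a luciferase neomycin HCV replicon reporter; luciferase luminescence as measure of HCV replicon replication; test concentration not given here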
# [13] = biological target: Left-right determination factor 2 (Homo sapiens) (UniProt O00292); assay: small molecules binding LEFTY2 protein – biochemical, small-molecule microarray, 635 nm fluorescence scan, primary screen (AID 1110); conditions: higher = more signal
# [14] = biological target: Calmodulin-1 (Homo sapiens) (UniProt P0DP23); assay: small molecules binding calmodulin-1 with EGTA – biochemical, small-molecule microarray, Cy5-labelled CALM1, profiling panel (AID 1111); conditions: Cy5-CALM1 binding fluorescence, higher = more signal;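 note: labelled calmodulin applied in Tris saline Tween buffer holding calcium plus EGTA and DTT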
# [15] = biological target: Calmodulin-1 (Homo sapiens) (UniProt P0DP23); assay: small molecules binding Ca-loaded calmodulin-1 – biochemical, small-molecule microarray, Cy5-labelled CALM1, plus calcium, artefact control for SMM control-protein annotation, profiling panel (AID 1112); conditions: Cy5-CALM1 binding fluorescence, higher = more signal;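 note: score merges spot fluorescence with signal to noise from triplicate slides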
# [16] = probe aWnt5a binding to arrayed compounds – biochemical, biotinylated probe, 635/667 nm fluorescence, primary screen (AID 1113); conditions: small-molecule microarray, higher = more signal;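 note: score merges 667 nm fluorescence intensity with signal-to-noise per printed feature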
# [17] = probe aShh binding to arrayed compounds – biochemical, biotinylated probe, 635/667 nm fluorescence, primary screen (AID 1114); conditions: small-molecule microarray, higher = more signal;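 note: probe is biotin-labelled aShh protein from a stem cell growth factor screen; measures binding of labelled protein to compounds printed on the slide; score merges feature fluorescence at 667 nm with signal-to-noise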
# [18] = probe aNog binding to arrayed compounds – biochemical, biotinylated probe, 635/667 nm fluorescence, primary screen (AID 1115); conditions: small-molecule microarray, higher = more signal;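 note: probe is biotinylated aNog protein used at 0.15 µg/mL for 1 h at 4 C; z-score combines 667 nm fluorescence of each spot with its signal to noise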
# [19] = biological target: Torsin-1A-interacting protein 1 (Homo sapiens) (UniProt Q5JTV8); assay: compound microarray binding of lysate hLAP1 – cell lysate, small-molecule microarray, COS7 lysate, 635/667 nm fluorescence, primary screen (AID 1116); conditions: 635 nm fluorescence, higher = more signal
# [20] = biological target: Alpha-bungarotoxin (Bungarus multicinctus) (UniProt P60615); assay: compounds binding labelled alpha-BTX control protein – biochemical, small-molecule microarray, Alexa647 label, 635/667 nm fluorescence, artefact control for SMM control protein annotation, profiling panel (AID 1117); conditions: alpha-BTX-A647 binding fluorescence, higher = more signal
# Sequence of Alpha-bungarotoxin (Bungarus multicinctus) (P60615 whole entry, looked up): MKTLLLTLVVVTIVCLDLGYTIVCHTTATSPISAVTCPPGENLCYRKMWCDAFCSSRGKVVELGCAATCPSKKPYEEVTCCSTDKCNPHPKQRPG
# Sequence of Torsin-1A-interacting protein 1 (Homo sapiens) (Q5JTV8 whole entry, looked up): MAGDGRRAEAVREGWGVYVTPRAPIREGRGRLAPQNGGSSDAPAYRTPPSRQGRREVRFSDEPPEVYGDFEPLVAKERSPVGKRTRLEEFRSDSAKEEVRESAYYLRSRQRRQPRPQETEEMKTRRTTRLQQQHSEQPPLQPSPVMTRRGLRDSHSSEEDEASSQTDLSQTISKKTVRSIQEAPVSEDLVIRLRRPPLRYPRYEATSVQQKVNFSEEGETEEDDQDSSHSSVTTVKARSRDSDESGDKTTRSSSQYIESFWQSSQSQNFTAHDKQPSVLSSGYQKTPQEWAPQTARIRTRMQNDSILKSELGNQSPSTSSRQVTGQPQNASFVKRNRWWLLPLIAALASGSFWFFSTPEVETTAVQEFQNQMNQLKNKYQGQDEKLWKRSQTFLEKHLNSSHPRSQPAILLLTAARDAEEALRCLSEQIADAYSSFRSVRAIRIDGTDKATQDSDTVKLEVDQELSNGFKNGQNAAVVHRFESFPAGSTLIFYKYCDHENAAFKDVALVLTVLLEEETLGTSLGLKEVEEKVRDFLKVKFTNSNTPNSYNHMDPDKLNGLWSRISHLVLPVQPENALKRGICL
# Sequence of Follistatin-related protein 3 (Homo sapiens) (O95633 whole entry, looked up): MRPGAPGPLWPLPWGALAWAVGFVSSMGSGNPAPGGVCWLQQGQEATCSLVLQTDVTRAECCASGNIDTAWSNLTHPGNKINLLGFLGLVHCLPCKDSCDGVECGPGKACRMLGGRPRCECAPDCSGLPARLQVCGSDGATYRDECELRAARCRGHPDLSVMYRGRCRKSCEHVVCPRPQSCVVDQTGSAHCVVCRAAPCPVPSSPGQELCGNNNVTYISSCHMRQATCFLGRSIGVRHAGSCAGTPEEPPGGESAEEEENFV
# Sequence of Fibroblast growth factor 10 (Homo sapiens) (O15520 whole entry, looked up): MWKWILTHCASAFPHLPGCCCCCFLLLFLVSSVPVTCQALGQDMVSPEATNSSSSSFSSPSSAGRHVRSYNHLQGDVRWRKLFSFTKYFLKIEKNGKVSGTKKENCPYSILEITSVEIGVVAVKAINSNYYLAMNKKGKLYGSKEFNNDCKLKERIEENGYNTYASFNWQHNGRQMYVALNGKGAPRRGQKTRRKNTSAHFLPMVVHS
# Sequence of Dickkopf-related protein 1 (Homo sapiens) (O94907 whole entry, looked up): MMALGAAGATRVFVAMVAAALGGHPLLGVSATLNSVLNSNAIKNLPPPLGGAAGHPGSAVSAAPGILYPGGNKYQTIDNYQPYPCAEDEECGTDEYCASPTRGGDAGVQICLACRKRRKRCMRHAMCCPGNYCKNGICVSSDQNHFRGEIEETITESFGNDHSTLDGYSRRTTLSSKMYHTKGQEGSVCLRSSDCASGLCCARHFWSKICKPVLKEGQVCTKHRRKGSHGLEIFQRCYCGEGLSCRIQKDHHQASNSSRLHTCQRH
# Sequence of Epidermal growth factor receptor (Homo sapiens) (P00533 whole entry, looked up): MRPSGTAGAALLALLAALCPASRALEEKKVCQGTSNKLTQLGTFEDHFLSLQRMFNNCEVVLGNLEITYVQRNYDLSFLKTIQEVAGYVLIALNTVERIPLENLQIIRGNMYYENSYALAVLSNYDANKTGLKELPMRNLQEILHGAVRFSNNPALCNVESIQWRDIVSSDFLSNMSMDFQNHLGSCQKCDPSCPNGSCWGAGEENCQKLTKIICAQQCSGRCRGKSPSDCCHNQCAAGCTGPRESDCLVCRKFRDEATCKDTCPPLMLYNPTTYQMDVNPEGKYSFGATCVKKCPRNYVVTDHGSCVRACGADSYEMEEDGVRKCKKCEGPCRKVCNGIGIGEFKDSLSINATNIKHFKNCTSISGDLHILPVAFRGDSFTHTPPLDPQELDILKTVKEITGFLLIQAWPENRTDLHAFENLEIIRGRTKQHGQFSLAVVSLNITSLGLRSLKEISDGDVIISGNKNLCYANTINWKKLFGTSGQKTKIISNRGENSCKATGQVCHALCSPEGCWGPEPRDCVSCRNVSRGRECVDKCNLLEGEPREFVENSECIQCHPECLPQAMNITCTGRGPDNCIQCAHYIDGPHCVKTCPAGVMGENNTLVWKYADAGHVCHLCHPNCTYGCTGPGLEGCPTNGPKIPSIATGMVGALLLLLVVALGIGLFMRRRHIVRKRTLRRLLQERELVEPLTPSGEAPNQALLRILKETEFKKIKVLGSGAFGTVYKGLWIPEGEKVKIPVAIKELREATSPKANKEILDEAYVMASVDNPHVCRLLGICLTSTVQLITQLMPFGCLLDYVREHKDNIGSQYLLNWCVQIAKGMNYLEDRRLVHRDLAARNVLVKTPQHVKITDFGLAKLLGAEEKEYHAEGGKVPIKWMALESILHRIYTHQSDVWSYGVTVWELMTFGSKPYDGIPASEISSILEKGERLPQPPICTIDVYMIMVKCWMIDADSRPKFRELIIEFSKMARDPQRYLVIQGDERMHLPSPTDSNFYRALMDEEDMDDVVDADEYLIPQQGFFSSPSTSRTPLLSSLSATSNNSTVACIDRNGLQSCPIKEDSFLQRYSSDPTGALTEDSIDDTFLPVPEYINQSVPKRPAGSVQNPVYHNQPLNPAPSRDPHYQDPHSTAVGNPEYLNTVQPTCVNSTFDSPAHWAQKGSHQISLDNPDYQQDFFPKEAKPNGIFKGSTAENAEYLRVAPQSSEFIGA
# Sequence of Left-right determination factor 2 (Homo sapiens) (O00292 whole entry, looked up): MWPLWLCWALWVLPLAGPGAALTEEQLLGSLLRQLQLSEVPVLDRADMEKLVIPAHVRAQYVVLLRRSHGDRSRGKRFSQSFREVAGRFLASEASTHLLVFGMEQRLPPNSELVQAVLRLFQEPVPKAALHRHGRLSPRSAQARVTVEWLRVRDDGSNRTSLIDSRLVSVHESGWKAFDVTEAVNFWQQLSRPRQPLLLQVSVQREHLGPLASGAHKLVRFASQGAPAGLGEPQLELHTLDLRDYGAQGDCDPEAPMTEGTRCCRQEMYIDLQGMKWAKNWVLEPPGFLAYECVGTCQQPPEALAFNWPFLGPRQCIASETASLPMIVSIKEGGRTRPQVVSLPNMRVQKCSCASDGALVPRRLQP
Structure (SMILES),composite z-score [1],composite z-score [2],composite z-score [3],z-score [4],composite z-score [5],composite z-score [6],composite z-score [7],composite z-score [8],composite z-score [9],composite z-score [10],composite z-score [11],z-score [12],composite z-score [13],composite z-score [14],composite z-score [15],composite z-score [16],composite z-score [17],composite z-score [18],composite z-score [19],composite z-score [20]
COc1cc(O)c(C(=O)C=Cc2ccc3c(c2)OCO3)c(OC)c1,0.188,-0.323,-0.379,-0.00405 (inactive),0.772,-0.729,-0.229,-0.0642,0.115,0.551,-2.33,-1.53,-0.143,0.283,-0.582,0.0438,-0.332,-0.219,-0.289,0.825
C#CCCCON=C1C[C@@H](O)[C@@H](O)[C@@H]2[C@@H]3C(=O)N(c4cccc(Oc5ccccc5)c4)C(=O)[C@@H]3CC[C@H]12,1.06,-0.406,0.155,-0.558 (inactive),-0.948,-1.56,-0.356,-0.845,-0.557,-0.69,-0.578,0.18,-0.914,-0.423,0.361,-0.172,-0.138,-0.237,0.441,-0.702
CCN1C(=O)[C@H]2[C@H]3[C@H](O)[C@H](O)CC(=NOCC(C)C)[C@@H]3CC[C@H]2C1=O,0.85,-0.0898,-0.672,0.272 (inactive),0.546,1.24,0.767,0.912,0.797,-0.599,1.33,-0.0305,0.32,-0.39,-0.682,-0.096,-0.0709,-0.255,0.317,0.13
COC(=O)[C@@H]1CC[C@H](C)[C@@H](c2ccc(C)cc2)N1C(=O)c1ccc(C=NOCC[C@@H]2C=C[C@H](OC(C)=O)[C@@H](COC(C)=O)O2)cc1,0.35,-0.33,-0.684,0.566 (inactive),0.402,0.637,0.49,0.644,0.948,0.323,0.875,-0.852,0.465,-0.0548,-0.141,-0.0778,-0.0553,-0.37,1.41,0.646
O=C1[C@H]2[C@H]3[C@H](O)[C@H](O)CC(=NOCc4ccccc4)[C@@H]3CC[C@H]2C(=O)N1Cc1ccc2c(c1)OCO2,0.0183,-0.225,-0.453,0.631 (inactive),0.32,-0.0163,0.317,0.517,0.472,0.45,0.0666,-0.276,0.517,-0.206,-0.211,-0.091,-0.154,-0.23,0.366,0.576
COC(=O)CC=C[C@@H](C)[C@@H](C=NO[C@@H]1O[C@H](COC(C)=O)[C@@H](OC(C)=O)[C@H](OC(C)=O)[C@H]1OC(C)=O)OC,-0.225,-0.194,-0.463,0.869 (inactive),-0.481,-0.757,0.383,-0.4,-2.27,-2.01,-0.428,-1.57,0.499,-0.937,-1.48,-0.175,-0.309,-0.249,-0.461,-0.463
C#CCCCON=C1C[C@@H](O)[C@@H](O)[C@@H]2[C@@H]3C(=O)N(CC)C(=O)[C@@H]3CC[C@@H]12,0.254,-0.129,-0.697,0.401 (inactive),1.18,0.545,0.631,0.496,0.628,-0.236,0.431,-0.113,0.507,-0.4,-0.749,-0.164,-0.197,-0.133,0.586,1.27
COc1ccc(O[C@H]2C=C[C@@H](c3ccccc3)O[C@@H]2CON=C(C)CCN2CCc3nc(-c4ccccc4)c(-c4ccccc4)cc3C2)cc1,0.51,-0.259,-0.0652,-0.365 (inactive),-0.156,-0.796,-0.538,0.0193,0.162,0.829,-0.797,-3.38,-0.417,0.387,-0.0427,-0.169,-0.123,-0.198,0.173,0.67
O=C1[C@H]2[C@H]3[C@H](O)[C@H](O)CC(=NOCc4ccccc4)[C@H]3CC[C@H]2C(=O)N1Cc1ccc2c(c1)OCO2,0.297,-0.208,-0.424,0.889 (inactive),0.322,0.238,0.338,0.534,0.582,0.157,-0.249,-0.188,0.621,-0.208,-0.444,-0.091,-0.0553,-0.243,0.336,0.413
CC(C)CON=C1C[C@@H](O)[C@@H](O)[C@@H]2[C@@H]3C(=O)N(C4CCCCC4)C(=O)[C@@H]3CC[C@H]12,0.209,0.0948,-0.106,0.00397 (inactive),0.74,0.842,0.362,0.611,0.544,-0.312,1.2,0.0073,0.999,1.27,-0.0361,-0.0731,-0.16,0.447,0.792,1.13
C#CCCCON=C1[C@H]2CCn3c(=O)n(-c4ccccc4)c(=O)n3[C@H]2[C@H](O)[C@@H]2O[C@H]12,0.164,0.238,-0.615,-1.65 (inactive),0.291,0.621,0.537,0.725,0.521,0.127,0.438,-2.97,0.602,-0.312,-0.273,-0.0792,-0.0146,-0.17,-0.131,0.515
